Measured values from ChEMBL document CHEMBL1961873, “Compounds: GSK PKIS; Assays: Nanosyn kinase panel” (2012).

What follows are compounds tested against Serine/threonine-protein kinase B-raf (Homo sapiens) (UniProt P15056). Details: at 1 µM.
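Note: reported value is the mean percent inhibition of BRAF.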

Chain of Serine/threonine-protein kinase B-raf (Homo sapiens) (P15056 whole entry): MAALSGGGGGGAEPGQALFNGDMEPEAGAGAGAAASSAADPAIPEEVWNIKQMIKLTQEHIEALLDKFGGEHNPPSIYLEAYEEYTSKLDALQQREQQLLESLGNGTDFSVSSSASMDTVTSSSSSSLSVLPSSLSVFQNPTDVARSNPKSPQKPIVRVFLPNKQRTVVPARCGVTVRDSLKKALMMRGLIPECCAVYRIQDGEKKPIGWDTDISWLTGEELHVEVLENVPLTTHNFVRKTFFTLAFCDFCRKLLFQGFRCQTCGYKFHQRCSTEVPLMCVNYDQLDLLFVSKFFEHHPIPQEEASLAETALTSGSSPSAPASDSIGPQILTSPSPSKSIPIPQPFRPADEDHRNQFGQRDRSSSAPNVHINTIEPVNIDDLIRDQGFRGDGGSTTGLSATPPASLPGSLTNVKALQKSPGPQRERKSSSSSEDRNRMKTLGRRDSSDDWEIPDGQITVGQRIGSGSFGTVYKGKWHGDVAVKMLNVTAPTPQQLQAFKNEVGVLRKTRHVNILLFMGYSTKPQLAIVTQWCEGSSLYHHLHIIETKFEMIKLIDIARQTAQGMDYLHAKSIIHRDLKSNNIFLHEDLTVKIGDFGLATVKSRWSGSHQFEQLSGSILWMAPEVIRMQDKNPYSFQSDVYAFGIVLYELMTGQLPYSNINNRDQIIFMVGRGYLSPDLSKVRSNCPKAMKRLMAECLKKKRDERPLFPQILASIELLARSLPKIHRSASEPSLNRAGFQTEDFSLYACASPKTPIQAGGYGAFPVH

Row | Structure (SMILES) | inhibition
1 | Fc1ccc(-c2nn3ccccc3c2-c2ccncc2)cc1 | 7.13%
2 | NS(=O)(=O)c1ccc(N/N=C2\C(=O)Nc3ccc4ncccc4c32)cc1 | 60.2%
3 | CCc1nn2ncccc2c1-c1ccnc(NC2CC2)n1 | 4.97%
4 | O=C(Nc1n[nH]c2cc(-c3ccc(F)cc3)ccc12)C1CC1 | 5.73%
5 | CCCN1CCC(c2ccc(Nc3nc(Nc4cc(F)ccc4C(N)=O)c4cc[nH]c4n3)c(OC)c2)CC1 | 37.6%
6 | CCCN(CCS(C)(=O)=O)Cc1ccc(-c2ccc3ncnc(Nc4ccc(OCc5cccc(F)c5)c(Cl)c4)c3c2)o1 | 3.72%
7 | CC(C)COC(=O)c1ccc2c(c1)/C(=C/Nc1ccc(S(N)(=O)=O)cc1)C(=O)N2 | 32.8%
8 | NS(=O)(=O)c1ccc(Nc2ncc(-c3ccccc3)o2)cc1 | 8.2%
9 | Cc1ccc(O)cc1Nc1ccnc2cc(-c3ccccn3)ccc12 | 12.1%
10 | COc1cc2ncn(-c3cc(OCc4ccccc4C(F)(F)F)c(C(=O)N(C)C)s3)c2cc1OC | 1.2%
11 | COc1ccc(-c2nn3ncccc3c2-c2ccnc(Nc3ccc4c(c3)OCCO4)n2)cc1 | 5.07%
12 | COc1cccc(-n2ncc3c(N/N=C/c4ccc(F)cc4)ncnc32)c1 | 8.16%
13 | COc1cc(Nc2nccc(Nc3ccc4c(C)n[nH]c4c3)n2)cc(OC)c1OC | 9.2%
14 | COc1ccc(-c2cc3c(N)ncnc3o2)cc1 | -0.19%
15 | Nc1ncc(-c2cccc(S(N)(=O)=O)c2)c2scc(-c3ccc(F)c(Cl)c3)c12 | 15.3%
16 | COC(=O)c1sc(-n2cnc3cc(OC)c(OC)cc32)cc1OCc1ccccc1C(F)(F)F | 8.51%
17 | Clc1ccc(-c2nn3ncccc3c2-c2ccnc(Nc3ccccc3)n2)cc1 | 4.94%

Row | Structure (SMILES) | inhibition
18 | CC(=O)NCc1cccc(C#Cc2cncnc2Nc2ccc(OCc3cccc(F)c3)c(Cl)c2)c1 | 1.33%
19 | COc1cc2c(cc1Nc1nc(Nc3ccsc3C(N)=O)c3cc[nH]c3n1)N(C(=O)CN(C)C)CCC2(C)C | 14.9%
20 | Cc1cccc(Nc2ncc(-c3ccccc3)o2)c1 | 6.08%
21 | CCn1c(-c2nonc2N)nc2cnc(Oc3cccc(NC(=O)c4ccc(N(C)C)cc4)c3)cc21 | 5.71%
22 | COc1ccc(-c2oc3ncnc(N)c3c2-c2ccc(NC(=O)Nc3cc(C(F)(F)F)ccc3F)cc2)cc1 | 19.6%
23 | COc1cc(/C=N/Nc2ncnc3[nH]ncc23)ccc1O | 8.88%
24 | Fc1cccc(COc2ccc(Nc3ncnc4sc(-c5ccco5)cc34)cc2Cl)c1 | 5.32%
25 | CN1CCC(n2cnc(-c3ccc(F)cc3)c2-c2ccnc(Nc3ccccc3)n2)CC1 | 4.47%
26 | CNC(=O)c1cccc(C#Cc2cncnc2Nc2ccc(OCc3cccc(F)c3)c(Cl)c2)c1 | 2.22%
27 | CCOc1ccc2c(-c3ccnc(Nc4cccc(C(F)(F)F)c4)n3)cnn2n1 | 1.64%
28 | CCN1CCC(CC(=O)Nc2n[nH]c3nnc(-c4cccc(F)c4F)cc23)CC1 | 2.64%
29 | FC(F)(F)c1cccc(-c2nn3ncccc3c2-c2ccnc(Nc3ccc4c(c3)OCCO4)n2)c1 | 6.42%
30 | CN(C)CCOc1ccc(-c2nc(-c3ccncc3)c(-c3ccc4c(c3)CC/C4=N\O)[nH]2)cc1 | 88.8%
31 | Cc1cccc2c1NC(=O)/C2=N\Nc1ccc(S(N)(=O)=O)cc1 | 4.79%
32 | COc1cccc(-c2c[nH]c3c(N/N=C/c4ccncc4)ncnc23)c1 | 11%
33 | COc1ccc(-c2cc(-c3c[nH]nc3-c3ccccn3)ccn2)cc1 | 6.98%
